SMILES strings stand for the structures. Out of some 370,000 compounds screened, about 4,100 (1.1%) were called active.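 Rule for the calls: active = inhibition above the mean over all tested compounds plus 3 SD (cut at about 3.6% in these data); inactive = the rest.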 Only a selection was taken, and actives are over-represented in it overall.

This test in a line: relief of DAX-1 repression of SF-1 activity – cell-based, luminescence, SF-1 (NR5A1), full-length DAX-1, primary screen (AID 652010).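 Note: 0% = DAX-1 cells with DMSO and 100% = cells lacking DAX-1 with DMSO; higher inhibition means more luminescence from relief of DAX-1 repression.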 The settings on record: HEK293T StAR-luciferase reporter, SF-1/DAX-1 repression relief; at 6.8 µM; active compounds read high.
For the molecule `Cc1ccc(NC(=O)N2c3ccccc3SC2c2ccco2)c(C)c1` (configuration not stated), the inhibition is -1.05% (inactive).

With `O=C(NCCN1C(=O)S/C(=C\c2cccnc2)C1=O)c1ccc(S(=O)(=O)N2CCCC2)cc1`, the inhibition is -0.2% (inactive).

As to `C/C(=N\OC(=O)c1ccccc1)c1c(C)nc2cc(C)ccn12`, the inhibition is -0.48% (inactive).

As for `CC(C)N1CCCCC(NC(=O)C(C)(C)C)C1=O` (configuration not stated), the inhibition was -0.67% (inactive).

For `Cc1ccc(C(=O)Nc2nc(N)n(-c3ccccc3)n2)cc1`, the inhibition was 0.57% (inactive).

As for `O=C(Nc1cc(F)ccc1F)c1ccc2c(=O)n3c(nc2c1)CCC3`, the inhibition is 3.87% (active).

As for `CC(CCN1CCC(C(O)(c2ccccc2)c2ccccc2)CC1)Oc1ccc(C(F)(F)F)cc1` (configuration not stated), the inhibition was -0.91% (inactive).

As to `O=C(CSc1nnc(-c2ccccc2)n1Cc1ccco1)Nc1ccccc1-c1ccccc1`, the inhibition was -1.32% (inactive).

With `CN(C)CCN(C(=O)C1=COCCO1)c1nc2ccc(Cl)cc2s1`, the inhibition is 4.61% (active).

On to `Cc1cccc(C)c1NC(=O)c1ccc(CN2CCc3ccccc3C2)cc1`, for which the inhibition is -0.37% (inactive).

As to `O=C(COC(=O)c1ccc2ncsc2c1)Nc1ccc(Cl)cc1`, the inhibition was -0.21% (inactive).

For `O=S1(=O)c2ccc(Br)cc2OC[C@H](Cc2ccccc2)N1Cc1cn(Cc2ccccc2)nn1`, the inhibition was 0.43% (inactive).

On to `COc1ccc(-c2cc(-c3nnc(SCc4ccc([N+](=O)[O-])cc4)n3N)[nH]n2)cc1`, for which the inhibition is -1.87% (inactive).

Turning to `O=S(=O)(c1ccccc1)N1CCC(c2nc3ccccc3o2)CC1`, the inhibition was -0.48% (inactive).

As to `COc1ccc(C2Nc3ccccc3C(=O)N2c2ccc(Cl)cc2)cc1Cn1cc([N+](=O)[O-])cn1` (configuration not stated), the inhibition is 3.84% (active).

Regarding `COc1ccc(CN2C/C(=C/c3ccccc3)N3C(=O)C[C@@H](c4ccccc4)N=C23)c(OC)c1`, the inhibition was -0.16% (inactive).

Turning to `CCOc1ccc(-c2nnc(-c3ccco3)o2)cc1`, the inhibition is 6.66% (active).

On to `COC(=O)c1ccccc1-n1cc(COC(=O)NCCc2ccccc2)nn1`, for which the inhibition is -0.35% (inactive).

For `CCCc1cc(C(=O)Nc2ccc(Cl)cn2)cs1`, the inhibition is 16.1% (active).

Take `CCCCCCN1CCS(=O)(=O)N(Cc2ccc(C(F)(F)F)cc2)C(C(=O)OC)C1` (configuration not stated): the inhibition is -0.72% (inactive).

Turning to `COc1ccc(-n2c(COc3ccc(C)cc3)nnc2SCC(=O)Nc2ccc(Oc3ccccc3)cc2)cc1`, the inhibition is -1.51% (inactive).

In the case of `NC1=NN(c2cccc(C(=O)O)c2)C(=O)C1`, the inhibition is -0.57% (inactive).

In the case of `O=C(Nc1cccc(F)c1)NC1CCCCCCC1`, the inhibition is 4.46% (active).

As for `CC(C)c1cccc(-c2csc(C(O)c3ccccc3)n2)c1` (configuration not stated), the inhibition is 0.06% (inactive).

For the molecule `CSc1ccccc1NC(=O)c1cc(C2CC2)on1`, the inhibition was 3.85% (active).

`CSCCC(NC(=O)c1ccco1)C(=O)Nc1cc(C)ccn1` (configuration not stated): the inhibition is 11% (active).

`CN(C)c1ccc(NC(=O)NC2CCCCN(Cc3ccc(Cl)cc3)C2=O)cc1` (configuration not stated): the inhibition was -1.13% (inactive).

With `Cc1sc(NC(=O)c2ccc3ncsc3c2)c(C(N)=O)c1C`, the inhibition was 10.2% (active).

For `CC1CCN(C(=S)c2ccc(-c3ccc(Cl)cc3Cl)o2)CC1`, the inhibition was 0.67% (inactive).

Consider `O=S1(=O)c2c(cccc2N2CC[C@H](O)C2)O[C@@H]2CCN1C2`, for which the inhibition is -0.61% (inactive).

For the molecule `CCOC(=O)C1CCCN(C(=O)c2cc(-c3cccs3)oc2C)CC1` (configuration not stated), the inhibition was -0.69% (inactive).

Turning to `CC1CCN(CCCNC(=O)CN2C(=O)CSc3ccc(S(=O)(=O)N4CCCCC4)cc32)CC1`, the inhibition is 4.58% (active).

Consider `CN(C)C(=O)CSc1n[nH]c(-c2ccco2)n1`, for which the inhibition is -0.67% (inactive).

As for `Cc1cc(NS(=O)(=O)c2ccc(NC(=O)CSc3nnc(SCc4ccc(F)cc4)s3)cc2)nc(C)n1`, the inhibition is -0.01% (inactive).

`CCOC(=O)[C@]12CCCC3=C1N(CCC3)C(=O)[C@@H](CC(=O)NCc1cccs1)C2`: the inhibition is 0.02% (inactive).

On to `Clc1ccc(Nc2ccc3ccccc3n2)cc1`, for which the inhibition was 2.89% (inactive).

On to `COc1ccc(CNS(=O)(=O)c2cc(Br)ccc2Br)cc1`, for which the inhibition is -0.4% (inactive).

Regarding `CC1CCN(C(=O)c2ccc3c(=O)n4c(nc3c2)CCCCC4)CC1`, the inhibition is -0.43% (inactive).

As to `Clc1ccc(-n2c(SC/C=C/c3ccccc3)nnc2-c2ccco2)cc1`, the inhibition is -1.85% (inactive).

As for `CC(C)C[C@H]1CN([C@@H](CC(C)C)CN2CCC[C@@H]2CN2C(=O)C(=O)NC[C@@H]2Cc2ccccc2)C(=O)C(=O)N1CCc1ccccc1`, the inhibition is -1.31% (inactive).

As for `O=C(CNC(=O)c1ccc2ccccc2c1)Nc1ncccc1O`, the inhibition was 1.3% (inactive).

Regarding `O=C(CCCCCN1C(=O)C2C3C=CC(C3)C2C1=O)Nc1ccccn1` (configuration not stated), the inhibition is -0.18% (inactive).

As for `O=C(NCC(=O)N1CCCCCCC1)c1ccccc1Cl`, the inhibition was -0.28% (inactive).

Consider `O=S(=O)(Nc1ccc2nc(-c3ccco3)[nH]c2c1)c1ccccc1`, for which the inhibition was -0.15% (inactive).

As to `Cc1cccc(C(=O)N2CCN(S(=O)(=O)N3CCCCC3)CC2)c1`, the inhibition was 1.49% (inactive).

Turning to `CCOC(=O)N1CCN(C(=O)C2CCN(S(C)(=O)=O)CC2)CC1`, the inhibition is 0.3% (inactive).

Turning to `CCOC(=O)c1c(S(=O)(=O)Nc2cccc(Cl)c2)c(C)n(C)c1C`, the inhibition is 1.63% (inactive).

Take `NN=C(NN=Cc1ccccc1)c1ccccc1`: the inhibition was 0.41% (inactive).

As for `Cc1ccccc1Nc1nc(N)nc(CSc2nnc3ccccn23)n1`, the inhibition is 0.79% (inactive).

Turning to `COc1cc(C=C(OC(C)=O)c2ccc3c(c2)OCO3)cc(OC)c1OC`, the inhibition was -1.67% (inactive).

As to `CCOc1ccc(-n2c(SCC(=O)Nc3cc(C)c(NC(=O)c4ccccc4)cc3OC)nnc2-c2cccc(Cl)c2)cc1`, the inhibition was -2.96% (inactive).

On to `O=C(c1ccc(Cl)c(S(=O)(=O)N2CCCCC2)c1)N1CCCCCC1`, for which the inhibition is -3.11% (inactive).

Source of the values: PubChem BioAssay AID652010 (The Scripps Research Institute Molecular Screening Center, 2013).
